Records with an inconclusive call do not appear. A number with no mark means an inactive call. The source made the active and inactive calls. Unless noted, the call rests on the fitted dose curve; in most records, active means well fitted curve in the direction sought with a large enough effect in the repeat runs; inconclusive means weak or mixed curves; inactive means no such curve, though single readings can be large; an effect the other way counts as inactive or inconclusive.

Assay [1] has as its target Luciferin 4-monooxygenase (Photinus pyralis) (UniProt P08659). Description: qHTS assay to identify small molecule inhibitors of firefly luciferase (AID 1224835). Further: nearly all actives have a fitted effect of over 25% in size. Further: potency means the concentration at half of the fitted maximal effect. On activity change, negative = inhibition: series mostly up to about 120 µM. Put shortly: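 Inhibition of purified Photinus luciferase is measured by luminescence. Substrate levels (D-luciferin, ATP) sit at their KM values. Each compound is tested in a concentration series.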
In general terms: Quantitative high-throughput screening tests each substance at several concentrations.

Assay [2] in a line: qHTS assay to identify small molecule agonists of the constitutive androstane receptor (CAR) signaling pathway - cell viability counter screen (AID 1224836). Further: nearly all actives have a fitted effect of over 45% in size. Further: potency means the concentration at half of the fitted maximal effect. On viability change, negative = cytotoxic: series mostly up to about 92 µM. Summed up: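 HepG2 cells stably carrying hCAR and a CYP2B6-2.2kb reporter; 15-concentration compounds plus PK11195 (final 0.75 uM), 23 hr at 37 C/5% CO2. Viability read by CellTiter-Fluor fluorescence.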
Assay [3] in a line: qHTS assay to identify small molecule antagonists of the constitutive androstane receptor (CAR) signaling pathway - cell viability counter screen (AID 1224837). Further: nearly all actives have a fitted effect of over 45% in size. Further: potency means the concentration at half of the fitted maximal effect. On activity change, negative = cytotoxicity: series mostly up to about 92 µM. Summed up: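 Viability was measured with CellTiter-Fluor in a HepG2 line carrying stably transfected hCAR and a CYP2B6-2.2kb construct. Cells were exposed for 23 hr at 37 C to 15 compound concentrations with 50 nM CITCO as agonist.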

Assay [4] is described as follows: qHTS assay to identify small molecule antagonists of the estrogen related receptor signaling pathway with the pleiotropic PPARgamma coactivator (PGC) from Tox21 10K library - cell viability counter screen (AID 1224840; active means well fitted cell-killing curve with a large enough effect in the repeat runs, not every such curve was filed as active; further: nearly all actives have a fitted effect of over 40% in size; further: potency means the concentration at half of the fitted maximal effect). Put shortly: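 Multiplexed viability counter screen in the PGC/ERR cell line: cells treated with DMSO-dissolved compounds for 17.5 hours at 37 C, then viability measured as CellTiter-Fluor fluorescence.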

Assay [5] addresses Thyrotropin receptor (Homo sapiens) (UniProt P16473). Description: qHTS assay to identify small molecule agonists of the thyroid stimulating hormone receptor (TSHR) signaling pathway (AID 1224843; calls by dose curve; further: nearly all actives have a fitted effect of over 45% in size). Summed up: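 A cell-based cAMP HTRF format was run in TSHR-transfected HEK293 cells, 800 per well. Treatment: 30 min, room temperature. Detection: 1 h with labelled cAMP and anti-cAMP cryptate. Concentration-response over 15 points, three replicates.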

A short description of assay [6]: qHTS assay to identify small molecule agonists of the hypoxia (HIF-1) signaling pathway - cell viability counter screen (AID 1224844; calls by dose curve; further: nearly all actives have a fitted effect of over 50% in size; further: potency means the concentration at half of the fitted maximal effect). Put shortly:
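Cytotoxicity was measured in parallel with the HRE-driven beta-lactamase readout: after 17 hrs of compound exposure at 37C, HRE-bla ME-180 cells received CellTiter-Glo and luminescence was recorded 30 min later.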

Assay [7] addresses Nuclear receptor subfamily 1 group I member 3 (Homo sapiens) (UniProt Q14994). Nature of the assay: qHTS assay to identify small molecule agonists of the constitutive androstane receptor (CAR) signaling pathway (AID 1224839). Further: series mostly up to about 92 µM; nearly all actives have a fitted effect of over 15% in size. Summed up:
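HepG2 cells stably co-transfected with hCAR and a CYP2B6-2.2kb luciferase reporter; compounds at 15 concentrations with 0.75 uM PK11195 present. After 24 hr at 37 C, luciferase read by ONE-Glo luminescence.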

Assay [8] in a line: qHTS assay to identify small molecule antagonists of the estrogen related receptor signaling pathway with the pleiotropic PPARgamma coactivator (PGC) from Tox21 10K library (AID 1224841; call rule not given here; further: actives are mostly falling curves and most rising ones were filed inactive; nearly all actives have a fitted effect of over 50% in size; further: potency means the concentration at half of the fitted maximal effect). Summed up:
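Steps: plate 2,000 PGC/ERR cells per well; incubate 6 h at 37 C with 5% CO2; transfer compounds from DMSO stocks by pin tool; incubate 18 h at 37 C; add One-Glo; measure luminescence 30 min later.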

Assay [9] can be described thus: qHTS assay to identify small molecule agonists of the estrogen related receptor signaling pathway with the pleiotropic PPARgamma coactivator (PGC) from Tox21 10K library (AID 1224842). Further: nearly all actives have a fitted effect of over 15% in size. Summed up:
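Luminescence from One-Glo (30 min, room temperature) measured after PGC/ERR cells had 18 h at 37 C with pinned compound (23 nL in DMSO). Cells had been seeded at 2,000 per well and pre-incubated 6 h.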

Assay [10] has as its target Nuclear receptor subfamily 1 group I member 3 (Homo sapiens) (UniProt Q14994). Description: qHTS assay to identify small molecule antagonists of the constitutive androstane receptor (CAR) signaling pathway (AID 1224838).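 Further: HepG2 cells stably expressing hCAR with CYP2B6 luciferase reporter stimulated by CITCO; nearly all actives have a fitted effect of over 40% in size.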 Put shortly: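 Antagonist mode used CITCO at a final 50 nM to activate CAR in human hepatoma HepG2 cells carrying stable hCAR and a 2.2 kb CYP2B6 promoter-luciferase construct. Compounds were tested at 15 concentrations over 24 h, with luminescence as the end point.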
On the % scale 0 is the no-effect control and ±100 the full control effect.

Sequence of Luciferin 4-monooxygenase (Photinus pyralis) (P08659 whole entry, looked up): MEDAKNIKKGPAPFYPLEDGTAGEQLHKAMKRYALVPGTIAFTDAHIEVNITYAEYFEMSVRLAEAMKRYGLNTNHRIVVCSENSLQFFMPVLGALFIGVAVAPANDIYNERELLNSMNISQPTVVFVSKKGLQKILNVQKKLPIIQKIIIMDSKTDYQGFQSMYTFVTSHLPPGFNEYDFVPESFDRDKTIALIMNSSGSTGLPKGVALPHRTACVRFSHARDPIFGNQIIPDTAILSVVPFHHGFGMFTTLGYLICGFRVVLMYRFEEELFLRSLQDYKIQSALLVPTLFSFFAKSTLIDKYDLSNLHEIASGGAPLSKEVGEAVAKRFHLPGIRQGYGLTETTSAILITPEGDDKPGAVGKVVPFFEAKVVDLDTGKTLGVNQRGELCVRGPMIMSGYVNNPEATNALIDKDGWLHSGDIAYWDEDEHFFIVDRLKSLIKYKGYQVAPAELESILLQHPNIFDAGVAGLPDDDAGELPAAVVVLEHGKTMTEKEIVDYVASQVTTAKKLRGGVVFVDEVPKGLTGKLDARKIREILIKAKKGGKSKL
Sequence of Nuclear receptor subfamily 1 group I member 3 (Homo sapiens) (Q14994 whole entry, looked up): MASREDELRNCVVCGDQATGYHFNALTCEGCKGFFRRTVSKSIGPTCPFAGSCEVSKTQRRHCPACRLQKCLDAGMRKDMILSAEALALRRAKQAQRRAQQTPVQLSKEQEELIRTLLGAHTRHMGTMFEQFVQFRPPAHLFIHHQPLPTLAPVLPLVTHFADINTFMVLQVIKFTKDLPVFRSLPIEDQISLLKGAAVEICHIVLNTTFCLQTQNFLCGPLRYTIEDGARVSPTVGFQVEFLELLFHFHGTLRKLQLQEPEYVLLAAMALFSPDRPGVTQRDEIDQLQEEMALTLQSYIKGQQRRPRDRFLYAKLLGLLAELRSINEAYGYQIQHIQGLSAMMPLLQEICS
Sequence of Thyrotropin receptor (Homo sapiens) (P16473 whole entry, looked up): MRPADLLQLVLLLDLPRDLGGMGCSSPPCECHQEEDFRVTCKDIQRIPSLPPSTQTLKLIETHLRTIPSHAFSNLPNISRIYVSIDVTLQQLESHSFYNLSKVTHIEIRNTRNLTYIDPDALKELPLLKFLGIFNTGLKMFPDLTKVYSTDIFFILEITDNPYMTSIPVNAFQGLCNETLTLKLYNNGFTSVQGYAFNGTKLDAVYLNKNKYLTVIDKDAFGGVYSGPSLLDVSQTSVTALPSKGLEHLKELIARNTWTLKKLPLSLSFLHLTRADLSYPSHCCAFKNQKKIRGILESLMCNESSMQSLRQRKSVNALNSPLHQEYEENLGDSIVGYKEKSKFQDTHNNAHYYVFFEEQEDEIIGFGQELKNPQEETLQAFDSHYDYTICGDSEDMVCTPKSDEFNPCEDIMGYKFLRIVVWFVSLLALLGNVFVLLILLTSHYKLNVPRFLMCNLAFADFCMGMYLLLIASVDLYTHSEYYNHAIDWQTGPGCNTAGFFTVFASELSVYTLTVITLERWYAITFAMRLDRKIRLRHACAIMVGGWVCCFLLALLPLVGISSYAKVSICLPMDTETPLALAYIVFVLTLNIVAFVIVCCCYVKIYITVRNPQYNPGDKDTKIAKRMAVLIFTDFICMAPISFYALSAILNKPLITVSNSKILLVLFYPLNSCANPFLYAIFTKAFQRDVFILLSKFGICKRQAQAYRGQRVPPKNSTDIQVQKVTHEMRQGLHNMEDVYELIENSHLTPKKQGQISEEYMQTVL

For the compound `Clc1cccnc1`, the Potency result in assay [1], in [2], in assay [3], in assay [4], in assay [5] and in assay [6] was “inactive” throughout.

For `CCOB(OCC)OCC`, the Potency result in assay [1], in assay [2], in assay [3], in assay [4], in [5] and in [6] was “inactive” throughout.

As to `c1cc(OCC2CO2)cc(OCC2CO2)c1` (configuration not stated), the Potency result in assay [1], in assay [2], in assay [3], in assay [7] and in assay [5] was “inactive” throughout. Moreover, the Potency in [4] was 68 µM (active).

As for `CC(=O)OC1CCCCC1`, the Potency result in assay [1], in assay [2], in assay [3], in assay [4] and in assay [5] was “inactive” each time.

Regarding `[O]=[Zr]`, in [1], the Potency is 39.8 µM (active). Further, the Potency result in [2], in [3], in assay [4] and in [8] was “inactive” in each case.

With `Clc1cc(Cl)c(-c2c(Cl)c(Cl)cc(Cl)c2Cl)cc1Cl`, the Potency entry in assay [1], in assay [2], in assay [3], in assay [4], in assay [8] and in assay [5] was “inactive” in each case. Besides, the Potency entry in assay [6] is “inactive”.

As for `CCCCCCC(C)Nc1ccc(Nc2ccccc2)cc1` (configuration not stated), the Potency result in assay [1], in [2], in [3] and in [4] was “inactive” in each case.

For the compound `O=S(=O)(O)CCCN1CCOCC1`, the Potency entry in assay [1], in assay [2], in [3], in assay [4], in [9] and in assay [5] was “inactive” in each case. Also, the Potency entry in assay [6] is “inactive”.

Regarding `C/C=C/c1ccc(OC)c(OC)c1`, the Potency entry in [1], in [2], in [3], in assay [4], in [5] and in [6] was “inactive” each time.

On to `Clc1nc2ccccc2s1`, for which the Potency result in assay [1], in assay [2], in assay [3], in [4], in [5] and in assay [6] was “inactive” each time.

As to `Cc1occc1SSc1ccoc1C`, the Potency entry in assay [1], in assay [2], in assay [3], in assay [7] and in assay [5] was “inactive” in each case.

As to `CCCSS/C(CCO)=C(\C)N(C=O)Cc1cnc(C)nc1N`, the Potency entry in assay [1], in [2], in assay [3], in [7], in [4] and in assay [5] was “inactive” throughout. Further, the Potency entry in assay [6] is “inactive”.

Turning to `CCc1ccc(O)c(C(C)(C)C)c1`, the Potency result in assay [1], in assay [2], in assay [3], in assay [4], in assay [5] and in [6] was “inactive” each time.

On to `CCN(CC)c1cccc(C)c1`, for which the Potency result in [1], in assay [2], in [3], in assay [4], in [8] and in assay [9] was “inactive” each time. Also, the Potency entry in assay [6] was “inactive”.

In the case of `CC(C)(C)c1n[nH]c(=O)n(N)c1=O`, the Potency result in assay [1], in [2], in assay [3], in assay [4], in assay [8] and in [9] was “inactive” throughout. For the same compound, the Potency result in assay [5] and in assay [6] was “inactive” each time.

With `CCCCCCCCCCc1ccccc1`, the Potency entry in [1], in assay [2], in [3], in [4], in [8] and in [9] was “inactive” in each case.

As for `CCc1c(C(=O)O)c(=O)cnn1-c1ccc(Cl)cc1`, the Potency entry in assay [1], in [2], in assay [3], in assay [4], in assay [8] and in [5] was “inactive” each time. Also, the Potency entry in assay [6] was “inactive”.

For `CCC(=O)CC(C)CC` (configuration not stated), the activity change, negative = inhibition in assay [1] was 4.97% [at 0.435 µM]. The viability change, negative = cytotoxic in assay [2] was -0.276% [at 0.349 µM]; in assay [4] it was 0.87% [at 0.349 µM]. For the same compound, the activity change, negative = cytotoxicity in assay [3] was 5.84% [at 0.349 µM]; in assay [6] it was 2.65% [at 0.29 µM]. Also, in assay [5], the activation was 6.29% [at 0.349 µM].

Turning to `CNC(=S)NN`, the Potency result in [1], in [9] and in assay [5] was “inactive” in each case. The Potency in assay [2] was 43.3 µM (active); in assay [3], 17.2 µM (active); in assay [4], 13.7 µM (active); in [8], 9.69 µM (active).

As for `CC(C)N=C(N)/N=C(\N)Nc1ccc(Cl)cc1`, the Potency entry in assay [1], in assay [2], in assay [3], in assay [4] and in assay [8] was “inactive” each time.

Take `Cc1cc(=O)[nH]c(=O)[nH]1`: the Potency entry in assay [1], in assay [2], in assay [3], in assay [4], in assay [5] and in assay [6] was “inactive” throughout.

Take `CCCCCCCCCCCCCCCC`: the Potency entry in [1], in assay [2], in assay [3], in [4], in assay [9] and in assay [5] was “inactive” throughout. Further, the Potency result in assay [6] is “inactive”.

`O=C(O)CCn1c2c(c3ccccc31)C[C@H](NS(=O)(=O)c1ccc(F)cc1)CC2`: the Potency entry in [1], in assay [2], in [3], in [4] and in [6] was “inactive” in each case.

In the case of `CCCCCCCCCCCCCc1ccccc1`, the Potency entry in assay [1], in [2], in [3], in assay [4] and in assay [5] was “inactive” throughout.

`C#CC(O)CCC` (configuration not stated): the Potency entry in assay [1], in assay [2], in [10], in assay [4], in assay [8] and in assay [5] was “inactive” throughout. Also, the Potency result in assay [6] is “inactive”.

In the case of `COC(=O)CC#N`, the Potency result in assay [1], in assay [2], in assay [10], in [7], in assay [4] and in assay [6] was “inactive” throughout.

In the case of `CC1CCCNC1` (configuration not stated), the Potency entry in assay [1], in assay [2], in assay [7] and in assay [4] was “inactive” throughout.

`CCCCN(CCCC)CCC(O)c1cc2c(Cl)cc(Cl)cc2c2cc(C(F)(F)F)ccc12` (configuration not stated): the Potency result in assay [1], in [2], in assay [10] and in assay [5] was “inactive” throughout. In addition, the Potency in assay [6] is 21.3 µM (active).

For the origin of these results see PubChem BioAssay (Tox21).
